Rows were chosen to be rich in hits. Some 6.8% of all compounds tested hit in one or more screens of this group.
Cy5 interf NS3h: Cy5 fluorescence quenchers or enhancers, artefact control for HCV NS3 helicase inhibitor project, biochemical, ChemBridge library, Cy5 readout | 16,000 tested, 6% active | fluorescence interference ratio at 100 µM | Cy5-dT15 DNA with NS3h, fluorescence interference; actives lie on both sides; signal over control mean, under 1 quenches;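 active = compound fluorescence over control fluorescence at most 0.8, a quencher, or at least a set upper limit, an enhancer; inactive = ratio between 0.8 and the set upper limit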
NS3h inh CB: HCV NS3 helicase inhibitors, primary screen, biochemical, fluorescence polarization, ChemBridge library; 16,000 tested, 1.6% active; inhibition, % at 100 µM; Hepatitis C virus NS3 helicase; NS3h Cy5-dT15 DNA binding;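 active = inhibition above the average over every tested compound plus 3 SD, cut at about 40% in these data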
Active calls of the source: *.

SMILES	Cy5 interf NS3h	NS3h inh CB
CCOC(=O)C1=C(C)NC(C)=C(C(=O)OC)C1c1cc(Cl)cc(Cl)c1OC (stereo not given)	0.79*	0
N/C(=N/OC(=O)COc1ccc2ccccc2c1)c1ccccn1	1	10
CCN1C(=O)/C(=C\c2ccc(-c3ccc(C)c(Cl)c3)o2)SC1=S	1.1	12
COc1ccc(C2CC(C(F)(F)F)n3nc(C(=O)NCc4cccs4)cc3N2)cc1OC (stereo not given)	0.91	-3
COc1cc(NC(=O)c2cc3nc(-c4ccc5c(c4)OCO5)cc(C(F)(F)F)n3n2)c(OC)cc1Cl	1.1	10
COc1cc(C=C2C(=O)N(C)C(=O)N(C)C2=O)cc(Br)c1OCc1ccccc1	0.98	32
O=C1CSC(=Nc2ccc(O)cc2)N1	0.99	4
COCCNC(=O)c1cc2n(n1)C(C(F)(F)F)CC(c1ccc(F)cc1)N2 (stereo not given)	1	2
COc1cc(/C=N\N2C(=O)CSC2=S)ccc1OCCOc1cc(C)ccc1C(C)C	1.2*	6
COc1ccc(N=Cc2ccc(O)c(OC)c2)cc1	0.8*	11
Cc1ccc2nc(SCCOc3ccccc3)[nH]c2c1	1	10
O=[N+]([O-])c1ccc(N2CCN(S(=O)(=O)Cc3ccccc3)CC2)c(Cl)c1	0.74*	18
Cc1ccsc1C1Nc2ccc3ccccc3c2C2=C1C(=O)CC(C)(C)C2 (stereo not given)	0.97	12
Cc1ccc(S(=O)(=O)NCCOc2ccccc2Cl)cc1[N+](=O)[O-]	0.79*	5
COc1ccccc1NC(=O)c1c(NC(=O)c2cccc(C)c2)sc2c1CCC2	1.1	0
Cc1ccc(OCC(=O)Nc2sc3c(c2C(N)=O)CCC(C)C3)c(C)c1 (stereo not given)	1.1	-14
O=c1oc(-c2cccnc2)nc2ccccc12	1	3
O=C(NCCc1ccccc1Cl)C(=O)NCc1ccco1	1	6
Cc1n(CCCCS(=O)(=O)[O-])c2cc(Cl)c(Cl)cc2[n+]1C	0.99	0
CCC(=O)c1ccc(OC(=O)c2ccc(Br)cc2)cc1	0.96	2
COCCN1C(=O)/C(=C\c2ccc(-c3cccc(Cl)c3)o2)SC1=S	1	5
COC(=O)C1=C(C(=O)OC)SC(=C2C(=S)C(C)(C)N(C(=O)c3cccc(F)c3)c3c(OC)cccc32)S1	1.1	6
O=C(CSc1nc2ccc([N+](=O)[O-])cc2[nH]1)Nc1ccc2c(c1)OCO2	0.6*	12
COc1ccc(/C=C(\NC(=O)c2ccc(C)cc2)c2nc(=S)[nH][nH]2)cc1OC	0.93	14
O=c1c2ccccc2nc2ccc3nnnn3n12	0.73*	-13
SMILES	Cy5 interf NS3h	NS3h inh CB
CS(=O)(=O)N1CCN(Cc2cccc3ccccc23)CC1	0.69*	10
CCCC(=O)Nc1cc(OC)ccc1OC	0.74*	16
COc1ccc(/C=C/C(=O)N2CCOCC2)cc1Br	0.67*	2
CCn1nnnc1-c1ccc(OC)c(S(=O)(=O)Nc2ccc(Br)cc2)c1	0.96	10
Nc1nnnn1/N=C\c1ccc(C=O)cc1	0.71*	-9
CC(=O)Nc1ccc(S(=O)(=O)NC(c2ccccc2)c2ccccc2)cc1	1.1	12
CCOc1ccc(C2=C/C(=C/c3cccs3)C(=O)O2)cc1	0.99	44*
C/C(=N/NC(N)=O)C1CC1(C)C(C)(C)C (stereo not given)	1	44*
CCN1C(=O)/C(=C\c2ccc(-c3ccc(I)cc3)o2)SC1=S	0.72*	9
CC(=O)NNC(=O)c1ccccc1[N+](=O)[O-]	1.1	4
Cc1ccc(S(=O)(=O)N(CC(C)C)CC(C)C)cc1	0.94	5
Cc1ccc(-n2nc(-c3ccccc3)c3c2C(=O)C=CC3=O)cc1	0.92	44*
CCOC(=O)c1cnn2c(C(F)(F)F)cc(-c3ccco3)nc12	1	3
CCOc1nc(OCC)c(C=O)c(OCC)n1	0.94	10
COc1cc(NC(C)=O)c(Cl)cc1NC(=O)c1ccccc1	1	4
CCOC(=O)C1=C(C)N=c2s/c(=C\c3cccs3)c(=O)n2C1c1ccc(SC)cc1 (stereo not given)	0.91	14
O=C(Nc1ccccc1C(=O)N1CCOCC1)c1ccccc1F	1.1	0
NC(=O)c1cc2nc(-c3cccs3)cc(C(F)(F)F)n2n1	0.66*	11
O=C(CSc1cccc2cccnc12)OCC(=O)c1ccccc1	0.93	-10
Cc1ccc2nc(Nc3nc(C)cc(-c4ccccc4)n3)nc(C)c2c1	1.1	23
O=C(CCC(=O)OCC(F)(F)C(F)F)Nc1ccc(Cl)cc1Cl	0.78*	8
Cc1cccc(NC(=O)C(=O)NCc2ccccc2Cl)c1C	0.78*	19
Cn1cnc2cc(Nc3nnc(-c4ccc(Cl)cc4)c4ccccc34)ccc21	0.7*	12
COCCCNC(=O)CN(c1ccccc1OC)S(=O)(=O)c1ccccc1	1.1	1
COc1ccc2c(Cl)c(C(=O)Nc3ccc(N4CCOCC4)cc3)sc2c1	0.97	9
SMILES	Cy5 interf NS3h	NS3h inh CB
O=C(Nc1ccc(-c2nc3ccccc3c(=O)o2)cc1)c1ccccc1F	0.89	-2
O=C(NC(=S)Nc1ccc(S(=O)(=O)Nc2nccs2)cc1)c1sc2ccccc2c1Cl	0.92	26
N/C(Cc1ccc([N+](=O)[O-])cc1)=N/OC(=O)c1cccc(I)c1	1.1	14
CCOC(=O)CNC(=O)c1ccc(C#Cc2ccccc2)cc1	1	23
CCOC(=O)C1=C(C)N=c2s/c(=C\c3ccc(N(C)C)o3)c(=O)n2C1c1ccc(OCC)cc1 (stereo not given)	0.8*	1
O=C1c2ccccc2C(=O)N1CCc1nc2ccccc2c(=O)n1-c1nccs1	0.59*	16
COC(=O)c1cccc(-c2ccc(C=C3C(=O)N(C)C(=O)N(C)C3=O)o2)c1	1.1	7
CC1CCCN(C(=O)c2ccc(Cl)cc2)C1 (stereo not given)	1	2
COc1ccc(C2CC(c3ccc(C)cc3)=NN2C(C)=O)cc1 (stereo not given)	1	9
CC(=C\c1ccccc1)/C=C1/SC(=O)N(c2ccc(Cl)cc2)C1=O	0.78*	16
O=[N+]([O-])c1cccc2c1=C1C(Cl)=CC=C1C=2	0.54*	1
Cc1csc(Nc2ccccc2)[n+]1CCO	1.2*	4
COc1ccc(-c2cc(C(=O)Nc3ccccc3C)c3ccccc3n2)cc1	0.98	3
O=C1NC(=O)C(=Cc2ccc(O)c(Cl)c2)C(=O)N1	1.1	29
CN(C1=NC(=O)/C(=C\c2ccc(Cl)cc2)S1)c1ccc(O)cc1	0.98	8
Cc1ccc(-c2nc3ccc(C)cn3c2NC(=O)c2ccco2)cc1	0.88	9
O=C(O)CC1S/C(=N\N=C/c2ccc([N+](=O)[O-])cc2)N(c2ccc(O)cc2)C1=O (stereo not given)	1	2
COC(=O)C12CC3CC(CC(C(=O)OC)(C1)C31SCCS1)C21SCCS1	1	5
COC(=O)C1=C(C)N=c2s/c(=C\c3ccccc3OC)c(=O)n2C1c1ccccc1Cl (stereo not given)	1.1	2
